Measured values reported in PubChem BioAssay (EPA / NIEHS).
Results filed as inconclusive are left out. Activity calls are given as the source filed them. Rule for the calls, unless noted: active = hit-call score of the fitted dose curve at least 0.9, where 1 is the maximum; inactive = score below 0.9.

Legend:
[1] = CCTE_Mundy_HCI_Cortical_NOG_NeuriteLength: CCTE's Neurite Outgrowth Assay in rat cortical cells for Neurite Length, Mundy Lab (AID 2284213);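 note: neurites imaged about 48 to 50 h after chemical exposure began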
Outline: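 First, rat primary cortical cells were plated and, 2 h later, given test chemical as a 1/10 dilution. Finally, βIII-tubulin immunostaining enabled automated imaging of neurite length.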

[2] = CCTE_Mundy_HCI_Cortical_Synap_Neur_Matur_NeuriteLength: CCTE's Synaptogenesis and Neurite Maturation Assay in rat cortical cells for Neurite Length, Mundy Lab (AID 2284214)
Outline: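 Cultures of rat primary cortical cells received chemical at DIV 7 and were fixed at DIV 12, after glial arrest with AraC at DIV 5. Neurite length was measured by automated imaging of MAP2 immunofluorescence.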

[3] = CCTE_Mundy_HCI_Cortical_Synap_Neur_Matur_SynapseCount: CCTE's Synaptogenesis and Neurite Maturation Assay in rat cortical cells for Synapse Count, Mundy Lab (AID 2284218)
Outline: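 Cells were plated, allowed 2 hr to attach, treated with AraC at DIV 5, then exposed to chemicals from DIV 7 until DIV 12. After fixation and MAP2/synaptophysin immunolabelling, synapses per neuron were quantified by automated imaging against DMSO.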

[4] = CCTE_Mundy_HCI_Cortical_Synap_Neur_Matur_NeuriteCount: CCTE's Synaptogenesis and Neurite Maturation Assay in rat cortical cells for Neurite Count, Mundy Lab (AID 2284222)
Outline: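 Primary rat cortical cells were plated, treated with AraC at DIV 5, then exposed to chemicals from DIV 7 through DIV 12. After fixation and immunostaining for MAP2 and synaptophysin, imaging quantified neurites, with DMSO as the negative control.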

[5] = CCTE_Mundy_HCI_Cortical_Synap_Neur_Matur_CellBodySpotCount: CCTE's Synaptogenesis and Neurite Maturation Assay in rat cortical cells for Cell Body Spot Count, Mundy Lab (AID 2284223)
Outline: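 Read-out: cell body-associated synaptophysin puncta per neuron, imaged after MAP2, synaptophysin and Hoechst staining. Rat cortical cells, AraC DIV 5, chemical dosing DIV 7, fixation DIV 12. Activity fitted in positive direction relative to DMSO baseline.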

[6] = CCTE_Mundy_HCI_hNP1_Pro_ResponderAvgInten: CCTE's Proliferation Assay in human neuroprogenitor cells, Mundy Lab (AID 2284224; active = hit-call score of the fitted dose curve at least 0.9, where 1 is the maximum;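 note: human neural progenitor cells hNP1 derived from WA09 embryonic stem cells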)
Outline: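 Human neuroprogenitors (hNP1, WA09 lineage) receive test chemical after 40 to 44 hours of attachment. A four-hour BrdU pulse begins twenty hours later, followed by fixation and high content imaging; signal is referenced to DMSO controls.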

[7] = UKN2_HCS_IMR90_cell_viability: Viability Assessment in the University of Konstanz (UKN) Leist Lab Neural Crest Cell Migration Assay in human induced IMR90 Pluripotent Stem Cells (UKN2) (AID 2284233);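 note: viability of neural crest cells differentiated from IMR90 iPSC measured by calcein-AM fluorescence imaging; cells exposed to compound for 24 h after a 24 h migration phase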
Outline: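 cMINC format, iPSC-derived neural crest (IMR90); 24 h migration (EGF/FGF, N2-S), then 24 h toxicant. Calcein-AM/H-33342 stain 30 min; fluorescence intensity by HCS; DMSO-normalised, bidirectional fitting.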

[8] = CCTE_Mundy_HCI_Cortical_NOG_NeuronCount: CCTE's Neurite Outgrowth Assay in rat cortical cells for Neuron Count, Mundy Lab (AID 2284236; active = hit-call score of the fitted dose curve at least 0.9, where 1 is the maximum;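 note: neurons counted by imaging betaIII-tubulin and Hoechst stained cortical cells; cells exposed to compound for about 48 hours before fixation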)
Outline: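 Read-out: neuron number by high-content imaging of betaIII-tubulin (Alexa Fluor-488) and Hoechst-labelled rat primary cortical cells.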

[9] = CCTE_Mundy_HCI_Cortical_NOG_BPCount: CCTE's Neurite Outgrowth Assay in rat cortical cells for Branch Point Count, Mundy Lab (AID 2284237);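 note: branch points counted about two days after chemical exposure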
Outline: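 Measured 50.33 h after dosing, this morphology endpoint uses rat primary cortical cultures labelled for betaIII-tubulin. Branch points are quantified by high-content imaging, with DMSO as negative control and baseline.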

[10] = CCTE_Mundy_HCI_hNP1_Casp3_7: CCTE's Caspase-Glo 3/7 Assay in human neuroprogenitor cells for Apoptosis, Mundy Lab (AID 2284240)
Outline: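 Neuroepithelial-lineage stem cells from WA09 embryonic cells were treated with chemicals after 40–44 h of culture. Twenty-four hours later, caspase-3/7 activation was detected luminescently after a 30 min room-temperature reagent step, with DMSO as baseline.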

[11] = CCTE_Mundy_HCI_hNP1_CellTiter: CCTE's Cell Titer-Glo 2 Assay in human neuroprogenitor cells for Viability, Mundy Lab (AID 2284241; active = hit-call score of the fitted dose curve at least 0.9, where 1 is the maximum;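 note: a hit is a drop in ATP luminescence versus DMSO meaning reduced viability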)
Outline: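 Measures ATP content in human neural progenitors derived from WA09 embryonic cells. Read-out at 26.5 hours after dosing, with DMSO serving as the negative control and baseline.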

[12] = CCTE_Mundy_HCI_Cortical_Synap_Neur_Matur_NeuronCount: CCTE's Synaptogenesis and Neurite Maturation Assay in rat cortical cells for Neuron Count, Mundy Lab (AID 2284242; active = hit-call score of the fitted dose curve at least 0.9, where 1 is the maximum;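 note: neuron number from Hoechst nuclei and MAP2 staining by high-content imaging; hits reduce neuron count versus DMSO baseline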)
Outline: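 Cortical cells from rat are plated, treated with AraC at DIV 5, and exposed to test chemicals with a media change at DIV 7. At DIV 12 they are fixed and immunostained (MAP2, synaptophysin), and imaged neuron counts are compared against DMSO controls.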

[13] = IUF_NPC2a_radial_glia_migration_120hr: Leibniz Research Institute for Environmental Medicine (IUF) 120-hour Neural Progenitor Cell Migration Assay for Radial Glia Migration (NPC2a) (AID 2284298)
Outline: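 Hoechst-stained nuclei imaged at 120 h; algorithm maps sphere core by densest nuclei, sets migration edge at density threshold, gives radial glia migration distance (um) per well vs DMSO. hNPC spheres (0.3 mm), PDL/laminin, DMEM/F12 3:1 + 1% N2.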

[14] = IUF_NPC2a_radial_glia_migration_72hr: Leibniz Research Institute for Environmental Medicine (IUF) 72-hour Neural Progenitor Cell Migration Assay for Radial Glia Migration (NPC2a) (AID 2284299)
Outline: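 Single 0.3 mm neurospheres were plated per well in N2 differentiation medium and exposed from the start of differentiation. After 72 hours, brightfield images were taken and radial glia migration from the sphere core edge was measured manually in four directions, averaged per well.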

[15] = IUF_NPC2b_neuronal_migration_120hr: Leibniz Research Institute for Environmental Medicine (IUF) 120-hour Neural Progenitor Cell Migration Assay for Neuron Migration (NPC2b) (AID 2284300)
Outline: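 hNPC spheres, PDL/laminin, DMEM:F12 3:1 + 1% N2, 37C/5% CO2; 7 concentrations + solvent control (DMSO ≤0.1%), 5 d exposure, half-feed day 3. Fix 120 h, TUBB3 ICC, HCI: mean neuron migration distance ÷ glia distance.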

[16] = IUF_NPC3_neuronal_differentiation_120hr: Leibniz Research Institute for Environmental Medicine (IUF) 120-hour Neuronal Differentiation Assay (NPC3) (AID 2284301)
Outline: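 Neuronal differentiation of primary human neural progenitors measured by high-content imaging: percent TUBB3+ of Hoechst+ nuclei within migrated area at 120 h, seven-point serial dilution plus solvent control, gain or loss relative to DMSO.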

[17] = IUF_NPC4_neurite_length_120hr: Leibniz Research Institute for Environmental Medicine (IUF) 120-hour Neuronal Morphology Assay for Neurite Length (NPC4) (AID 2284302)
Outline: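 Neurons from differentiating human fetal neural progenitor spheres are scored for average neurite length after five days of compound exposure. Fitting uses DMSO as negative control.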

[18] = IUF_NPC5_oligodendrocyte_differentiation_120hr: Leibniz Research Institute for Environmental Medicine (IUF) 120-hour Oligodendrocyte Differentiation Assay (NPC5) (AID 2284304; active = hit-call score of the fitted dose curve at least 0.9, where 1 is the maximum;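 note: primary human fetal neural progenitor spheres plated to migrate and differentiate; share of O4-positive cells among Hoechst nuclei found by CNN image analysis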)
Outline: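 hNPC spheres, fetal cortex GW 16-19; PDL/laminin, DMEM:F12 3:1 + 1% N2, 37C/5% CO2; 7 concentrations + solvent control, 5 d exposure, half-change day 3. Readout: %O4+ of Hoechst+ nuclei in migration area, CNN classification; DMSO baseline.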

[19] = IUF_NPC4_neurite_area_120hr: Leibniz Research Institute for Environmental Medicine (IUF) 120-hour Neuronal Morphology Assay for Neurite Area (NPC4) (AID 2284305; active = hit-call score of the fitted dose curve at least 0.9, where 1 is the maximum)
Outline: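 Endpoint at 120 h: automated imaging of TUBB3/Hoechst-stained differentiating human neural progenitor spheres, neurite area per neuron from skeletonization. DMSO solvent control, not above 0.1%, set the baseline; medium was half-replaced on day 3.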

[20] = IUF_NPC2-5_cytotoxicity_72hr: Cytotoxicity Assessment at 72 hours in the Leibniz Research Institute for Environmental Medicine (IUF) Neural Progenitor Cell Migration and Differentiation Assay for Cytotoxicity (NPC2-5) (AID 2284306; active = hit-call score of the fitted dose curve at least 0.9, where 1 is the maximum;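 note: LDH release into supernatant measured by resorufin fluorescence marking membrane damage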)
Outline: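 Primary human neural progenitor spheres migrate and differentiate on laminin. Compound is present from the start of differentiation, with DMSO kept at or below 0.1%. At 72 h, supernatant LDH is quantified fluorometrically, with values fitted in the positive direction.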

[21] = IUF_NPC2-5_cytotoxicity_120hr: Cytotoxicity Assessment at 120 hours in the Leibniz Research Institute for Environmental Medicine (IUF) Neural Progenitor Cell Migration and Differentiation Assay (NPC2-5) (AID 2284307; active = hit-call score of the fitted dose curve at least 0.9, where 1 is the maximum;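 note: LDH released into supernatant as membrane damage marker via resorufin fluorescence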)
Outline: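 hNPC spheres on PDL/laminin, N2 medium, 37C; 7 concs + solvent control, DMSO ≤0.1%; 5-day exposure, half medium changed day 3. LDH in supernatant at 120 h, resazurin→resorufin fluorescence, gain-of-signal.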

[22] = IUF_NPC2-5_cell_number_120hr: Cell Number Assessment at 120 hours in the Leibniz Research Institute for Environmental Medicine (IUF) Neural Progenitor Cell Migration and Differentiation Assay (NPC2-5) (AID 2284308);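 note: count of Hoechst-stained nuclei in migration zone around plated human neural progenitor spheres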
Outline: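 Hoechst-stained nuclei within the migration area were counted by automated high content imaging after 120 h. Single hNPC spheres differentiated on poly-D-lysine/laminin in DMEM/F12 (3:1) with 1% N2, compound present throughout, DMSO ≤0.1%.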

[23] = IUF_NPC2-5_viability_120hr: Viability Assessment at 120 hours in the Leibniz Research Institute for Environmental Medicine (IUF) Neural Progenitor Cell Migration and Differentiation Assay (NPC2-5) (AID 2284312)
Outline: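 Human fetal (GW 16-19) neural progenitor spheres of 0.3 mm were plated on poly-D-lysine/laminin in N2 differentiation medium and exposed from day 0 for 120 h, with half-medium refresh at day 3. Viability was read as alamar blue resazurin-to-resorufin fluorescence against DMSO.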

[24] = CCTE_Mundy_HCI_iCellGluta_NOG_NeuriteLength: CCTE's Neurite Outgrowth Assay in iCellGluta cells for Neurite Length, Mundy Lab (AID 2284318; active = hit-call score of the fitted dose curve at least 0.9, where 1 is the maximum)
Outline: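 Automated high-content imaging of betaIII-tubulin (Alexa Fluor-488) and Hoechst-stained cells gave neurite length, normalized to the DMSO baseline.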

[25] = IUF_NPC1_cytotoxicity_72hr: Cytotoxicity Assessment at 72 hours in the Leibniz Research Institute for Environmental Medicine (IUF) Neural Progenitor Cell Proliferation Assay (NPC1) (AID 2284332; active = hit-call score of the fitted dose curve at least 0.9, where 1 is the maximum;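 note: rising LDH signal means more cytotoxicity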)
Outline: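 Membrane-integrity loss is scored from LDH released into the medium, detected as resorufin fluorescence, with activity fitted upward relative to baseline. Test material stays on human fetal-derived progenitor spheres for 72 h.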

[26] = CCTE_Mundy_HCI_iCellGluta_NOG_NeuriteCount: CCTE's Neurite Outgrowth Assay in iCellGluta cells for Neurite Count, Mundy Lab (AID 2284342; active = hit-call score of the fitted dose curve at least 0.9, where 1 is the maximum;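 note: chemical exposure about 48 hours starting 2 hours after plating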)

Measured: AC50

BrC1CC(Br)CC(Br)CC(Br)CC(Br)CC(Br)C1 (stereo unspecified)
active: [1] 8.28 µM | [2] 4.04 µM | [3] 3.61 µM | [4] 4.27 µM | [5] 3.8 µM | [6] 7.21 µM | [8] 9.27 µM | [9] 8.4 µM | [10] 4.22 µM | [11] 8.39 µM | [12] 3.43 µM | [15] 3.11 µM | [16] 1.72 µM | [17] 1.04 µM | [18] 0.856 µM | [19] 1.06 µM | [21] 4.52 µM | [24] 3.77 µM | [26] 4.69 µM
inactive: [7] | [13] | [14] | [20] | [22] | [23] | [25]
